The target of the assay is AGT mutant of Example 4 (GST fusion) (Homo sapiens, UniProt P16455 SEQ:1-207, Gly131Lys, Gly132Thr, Met134Leu, Arg135Ser, Asn157Gly, Ser159Glu). Briefly: competition; reactivity with BG-modified oligonucleotide. Conditions: tags: N-terminal GST (pGEX-2T); ssDNA; O6-benzylguanine at position 14. The protocol:
Reactivity against DNA-based substrates measured with a BG-Cy3 assay: BG-Cy3 is prepared by reacting the previously described O⁶-(4-aminomethyl-benzyl)guanine (Keppler et al., NatureBiotechnol. 21:86-89, 2003) with the commercially available N-hydroxysuccinimide ester of Cy3, (Cy3-NHS, Amersham). The coupling reaction is performed at ambient temperature in N,N-dimethylformamide in the presence of 1 eq. of triethylamine. The BG-Cy3 conjugate is purified by reversed-phase HPLC on a C18-column by using linear gradients from 0.1% trifluoroacetic acid to acetonitrile. After solvent evaporation BG-Cy3 is dissolved in dimethyl sulfoxide and stored at −20° C. For measuring the reactivity with DNA-based substrates, a reaction mixture containing different concentrations (0 to 5 µM) of oligonucleotide SEQ ID NO:2 (modified in position 14), GST-AGT fusion protein at 0.2 µM and BG-Cy3 at […] in reaction buffer (50 mM HEPES, pH 7.2, 1 mM DTT, […] BSA) is incubated in microtiterplates. Fluorescence of the Cy3 derivative (excitation 519 nm, emission at 572 nm) is measured on a Spectramax Gemini plate reader (Molecular Devices).
Sequence of AGT mutant of Example 4 (GST fusion) (P16455 whole entry G131K/G132T/M134L/R135S/N157G/S159E, the tested form may be a part): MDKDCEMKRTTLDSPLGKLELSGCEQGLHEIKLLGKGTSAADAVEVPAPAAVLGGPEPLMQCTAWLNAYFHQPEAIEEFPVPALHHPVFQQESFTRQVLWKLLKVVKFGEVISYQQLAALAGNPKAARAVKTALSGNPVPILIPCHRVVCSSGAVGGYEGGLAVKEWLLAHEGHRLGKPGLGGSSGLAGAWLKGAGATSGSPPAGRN
Turning to GTGGTGGGCAGCTGAGGCGTGG, the binding signal is at least 1000 fold reduced vs PGEG-hAGT.
